Reference: PubChem BioAssay
A number with no mark means an inactive call. For part of these data: Entries with a potency or affinity are not part of this list. Activity calls are given as the source filed them. Unless noted, no rule for the calls is given here.

What was measured:
[1] = antimalarial activity against Dd2 strain (AID 2302;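 active = growth inhibition above 50% at the single 2 µM test dose, taken to imply half-maximal potency below 2 µM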;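 also: 0% = DMSO untreated growth and 100% = chloroquine plus artemisinin killed control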); conditions: P. falciparum Dd2 in RBCs, LDH growth readout, 72 h; at 2 µM; hits give high values
[2] = human hepatoma cell viability loss – ATP luminescence, cytotoxicity control for P. falciparum antimalarial project, primary screen (AID 2303;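 active = inhibition above 50%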;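 also: 0% = DMSO wells and 100% = digitonin-killed cells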); conditions: HepG2 viability, 24-48 h, at 10 µM, hits give high values
[3] = target: L-lactate dehydrogenase (Plasmodium falciparum (isolate CDC / Honduras)) (UniProt Q27743); assay: PfLDH activity inhibition – cell lysate, 3D7 strain, counter-screen for P. falciparum growth inhibition project (AID 2304);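 also: 0% = vehicle and 100% = reference inhibitor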; conditions: P. falciparum 3D7 crude extract, LDH APAD/NBT absorbance; at 2 µM; hits give high values
L-lactate dehydrogenase (Plasmodium falciparum (isolate CDC / Honduras)), sequence (Q27743 whole entry, looked up): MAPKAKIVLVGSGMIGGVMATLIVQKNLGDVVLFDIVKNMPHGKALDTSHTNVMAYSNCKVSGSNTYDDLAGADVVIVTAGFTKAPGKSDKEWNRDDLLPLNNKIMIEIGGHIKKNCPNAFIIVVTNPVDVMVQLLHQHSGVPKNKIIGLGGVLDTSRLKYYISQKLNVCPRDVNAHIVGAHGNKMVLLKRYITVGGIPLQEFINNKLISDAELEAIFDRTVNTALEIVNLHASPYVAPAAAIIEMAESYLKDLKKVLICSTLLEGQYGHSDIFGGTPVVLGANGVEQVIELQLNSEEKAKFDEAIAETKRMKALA

[4] = inhibition of 3D7 malaria parasite growth – strain 3D7 (AID 2306);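 also: 0% = DMSO wells and 100% = chloroquine plus artemisinin control wells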; conditions: P. falciparum 3D7 erythrocytic growth, LDH absorbance, 72 h; at 2 µM; hits give high values
[5] = target: Calcium-dependent protein kinase 1 (Plasmodium falciparum (isolate 3D7)) (UniProt P62344); assay: PfCDPK1 kinase inhibitors, biochemical, TCAMS library (AID 1159585; cut-off not given, nearly all actives have IC50 up to about 0.98 µM;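 also: inhibitors leave more ATP so luminescence rises with inhibition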); conditions: recombinant PfCDPK1, Kinase-Glo ATP depletion luminescence
Calcium-dependent protein kinase 1 (Plasmodium falciparum (isolate 3D7)), sequence (P62344 whole entry, looked up): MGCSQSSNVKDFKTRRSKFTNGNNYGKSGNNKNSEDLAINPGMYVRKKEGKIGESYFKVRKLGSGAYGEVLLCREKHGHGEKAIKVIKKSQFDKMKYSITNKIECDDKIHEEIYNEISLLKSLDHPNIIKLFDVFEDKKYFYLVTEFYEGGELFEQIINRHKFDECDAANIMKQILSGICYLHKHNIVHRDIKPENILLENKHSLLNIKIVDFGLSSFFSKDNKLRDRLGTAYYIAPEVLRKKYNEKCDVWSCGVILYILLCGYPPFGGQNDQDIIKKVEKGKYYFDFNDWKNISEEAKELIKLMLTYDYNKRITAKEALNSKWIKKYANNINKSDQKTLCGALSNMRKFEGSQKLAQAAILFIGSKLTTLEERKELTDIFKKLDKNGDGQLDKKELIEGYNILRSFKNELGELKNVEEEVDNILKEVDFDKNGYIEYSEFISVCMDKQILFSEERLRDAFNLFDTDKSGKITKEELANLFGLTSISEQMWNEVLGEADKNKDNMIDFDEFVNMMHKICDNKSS

[6] = target: Plasmodium falciparum protein kinase 6 (PK6, PF3D7_1337100) (UniProt Q8IDW1); assay: PfPK6 kinase inhibitors, biochemical, TCAMS library (AID 1159586); conditions: recombinant PfPK6, Kinase-Glo ATP depletion luminescence
Plasmodium falciparum protein kinase 6 (PK6, PF3D7_1337100), sequence (Q8IDW1 1-305): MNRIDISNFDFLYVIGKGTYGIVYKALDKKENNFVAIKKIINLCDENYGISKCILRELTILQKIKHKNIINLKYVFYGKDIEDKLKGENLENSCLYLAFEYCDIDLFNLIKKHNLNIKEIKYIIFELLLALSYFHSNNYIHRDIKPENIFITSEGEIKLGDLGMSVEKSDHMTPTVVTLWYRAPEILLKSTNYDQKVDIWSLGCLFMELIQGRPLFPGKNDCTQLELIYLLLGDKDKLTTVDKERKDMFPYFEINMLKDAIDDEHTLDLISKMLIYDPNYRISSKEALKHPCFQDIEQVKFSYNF

[7] = target: Protein kinase 7 (PK7), Plasmodium falciparum 3D7 (PF3D7_0213400) (UniProt Q7YTF7); assay: inhibition of Plasmodium PK7 catalytic activity – biochemical, TCAMS antimalarial set, Kinase-Glo luminescence (AID 1159587); conditions: recombinant PfPK7, Kinase-Glo ATP depletion luminescence
Protein kinase 7 (PK7), Plasmodium falciparum 3D7 (PF3D7_0213400), sequence (Q7YTF7 1-343): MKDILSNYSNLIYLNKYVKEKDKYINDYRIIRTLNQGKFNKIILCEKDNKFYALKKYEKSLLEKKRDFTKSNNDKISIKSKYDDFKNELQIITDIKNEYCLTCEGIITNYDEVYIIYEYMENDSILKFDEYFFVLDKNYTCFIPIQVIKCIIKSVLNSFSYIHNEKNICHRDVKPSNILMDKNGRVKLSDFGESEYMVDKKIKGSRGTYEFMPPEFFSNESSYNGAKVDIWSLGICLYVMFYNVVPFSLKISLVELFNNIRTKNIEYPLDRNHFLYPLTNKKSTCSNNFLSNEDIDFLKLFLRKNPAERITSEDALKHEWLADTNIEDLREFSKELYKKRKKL

[8] = target: Calcium-dependent protein kinase 4 (Plasmodium falciparum (isolate 3D7)) (UniProt Q8IBS5); assay: PfCDPK4 kinase inhibitors, biochemical, TCAMS library (AID 1159588; cut-off not given, nearly all actives have IC50 up to about 0.91 µM); conditions: recombinant PfCDPK4, Kinase-Glo ATP depletion luminescence
Calcium-dependent protein kinase 4 (Plasmodium falciparum (isolate 3D7)), sequence (Q8IBS5 whole entry, looked up): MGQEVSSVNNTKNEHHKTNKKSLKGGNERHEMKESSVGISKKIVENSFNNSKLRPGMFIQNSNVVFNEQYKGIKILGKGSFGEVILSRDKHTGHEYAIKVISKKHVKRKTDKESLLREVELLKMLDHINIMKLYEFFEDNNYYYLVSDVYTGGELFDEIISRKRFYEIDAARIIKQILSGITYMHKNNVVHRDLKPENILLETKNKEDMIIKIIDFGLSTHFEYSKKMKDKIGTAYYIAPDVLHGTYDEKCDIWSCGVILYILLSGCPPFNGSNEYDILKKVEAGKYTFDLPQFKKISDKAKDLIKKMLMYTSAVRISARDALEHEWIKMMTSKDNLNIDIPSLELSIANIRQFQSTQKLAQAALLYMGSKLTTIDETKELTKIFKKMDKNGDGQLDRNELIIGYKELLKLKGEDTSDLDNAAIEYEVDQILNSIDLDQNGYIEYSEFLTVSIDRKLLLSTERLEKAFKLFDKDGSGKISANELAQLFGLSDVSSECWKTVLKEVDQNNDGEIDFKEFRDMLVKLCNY

Structure (SMILES)	growth inhibition [1]	inhibition [2]	inhibition [3] [%]	growth inhibition [4]	outcome [5]	outcome [6]	outcome [7]	outcome [8]
CCC(C)(CC)C(=O)n1ncc2c3c(N)nc(N)nc3ccc21	6%	73% (active)	-4	94% (active)	inactive	inactive	inactive	inactive
COc1cccc(C(=O)Nc2ccc(Oc3ccc(Cl)cc3)cc2)c1	-2%	33%	-5	92% (active)	inactive	inactive	inactive	inactive
Cc1[nH]c(C)c(-c2ccc(-c3ccccc3Cl)nc2)c(=O)c1Br	96% (active)	-2%	-5	97% (active)	inactive	inactive	inactive	inactive
